“And” between values parts separate entries of the source, which are not always exact repeats. Identical values can stand only once. Results filed as inconclusive are left out. Some compounds were tested as several samples or in several runs, with calls that do not always agree. The source made the active and inactive calls. The call rests on the fitted dose curve; in most records, active means well fitted inhibition curve with a large enough effect; inconclusive means small, poorly fitted or top-dose-only effect; inactive means flat fitted curve, though single readings scatter.
Key:
CRL-7250 = normal cell line; assay: Cytotoxic Profiling of Annotated Libraries Using Quantitative High-Throughput Screening (AID 1296008); conditions: Five cell lines viability, CellTiter-Glo ATP luminescence, 48-72 h; max response: stronger effect = lower value; on max response: on the % scale 0 is the no-effect control and ±100 the full control effect
Outline: (§1)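 Cytotoxicity was measured as CellTiter-Glo ATP luminescence, read after 10 min at room temperature. Compound treatment of the cells lasted 48 or 72 hr at 37 degrees Celsius in a qHTS format.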

HEK293 = assay: as above; conditions: Five cell lines viability, CellTiter-Glo ATP luminescence, 48-72 h; max response: stronger effect = lower value
Outline: as §1

HaCat [1] = assay: as above; conditions: Five cell lines viability, CellTiter-Glo ATP luminescence, 48-72 h; max response: stronger effect = lower value
Outline: as §1

KB-3-1 = assay: as above; conditions: Five cell lines viability, CellTiter-Glo ATP luminescence, 48-72 h; max response: stronger effect = lower value
Outline: as §1

NIH3T3 [2] = assay: as above; conditions: Five cell lines viability, CellTiter-Glo ATP luminescence, 48-72 h; max response: stronger effect = lower value
Outline: as §1

HACAT [3] = assay: qHTS assay to identify novel small-molecules to repurpose for Merkel cell carcinoma treatment (AID 1296009); conditions: MCC and control cell lines, CellTiter-Glo viability, 72 h; at 44.8 µM (top of the series) unless noted
Outline: (§2)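 Cell viability, measured as CellTiter-Glo luminescence, was normalized between DMSO and no-cell wells. The cells had been exposed to 8- or 11-point compound dilutions for 72 hr at 37 degree celsius.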

MCC-13 = assay: as above; conditions: MCC and control cell lines, CellTiter-Glo viability, 72 h; series mostly up to 46 µM
Outline: as §2

MCC-26 = assay: as above; conditions: MCC and control cell lines, CellTiter-Glo viability, 72 h; series mostly up to 46 µM
Outline: as §2

MKL-1 = assay: as above; conditions: MCC and control cell lines, CellTiter-Glo viability, 72 h; series mostly up to 46 µM
Outline: as §2

UISO = assay: as above; conditions: MCC and control cell lines, CellTiter-Glo viability, 72 h; series mostly up to 46 µM
Outline: as §2

WaGa = assay: as above; conditions: MCC and control cell lines, CellTiter-Glo viability, 72 h; series mostly up to 46 µM
Outline: as §2

PC49 = assay: qHTS profiling for inhibitors of Plasmodium falciparum proliferation (AID 504749); conditions: P. falciparum in erythrocytes, SYBR Green DNA, 72 h; series mostly up to 28.7 µM
Outline: (§3)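 SYBR Green fluorescence of parasite DNA, read after lysis and overnight dark incubation, measured growth over 72 h in erythrocyte culture at 0.3% parasitemia and 2.5% hematocrit. Data normalised to DMSO and 0.29 uM artemisinin, with plate-drift correction.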

SC27B = assay: as above; conditions: P. falciparum in erythrocytes, SYBR Green DNA, 72 h; series mostly up to 28.7 µM
Outline: as §3

TAB109 = assay: as above; conditions: P. falciparum in erythrocytes, SYBR Green DNA, 72 h; series mostly up to 28.7 µM
Outline: as §3

TAB113 = assay: as above; conditions: P. falciparum in erythrocytes, SYBR Green DNA, 72 h; series mostly up to 28.7 µM
Outline: as §3

TAB165 = assay: as above; conditions: P. falciparum in erythrocytes, SYBR Green DNA, 72 h; series mostly up to 28.7 µM
Outline: as §3

W2 = assay: as above; conditions: P. falciparum in erythrocytes, SYBR Green DNA, 72 h; series mostly up to 28.7 µM
Outline: as §3

MKL-2 = assay: qHTS assay to identify novel small-molecules to repurpose for Merkel cell carcinoma treatment (AID 1296009); conditions: MCC and control cell lines, CellTiter-Glo viability, 72 h; series mostly up to 46 µM
Outline: as §2

HEK293T = assay: as above; conditions: MCC and control cell lines, CellTiter-Glo viability, 72 h; at 44.8 µM (top of the series) unless noted
Outline: as §2

NIH3T3 [4] = assay: as above; conditions: MCC and control cell lines, CellTiter-Glo viability, 72 h; at 44.8 µM (top of the series) unless noted
Outline: as §2
Further: nearly all actives have a fitted effect of over 60% in size.
Potency means the concentration at half of the fitted maximal effect.

NNC(=O)c1ccncc1
inactive: max response (CRL-7250) 4.6% | outcome (CRL-7250) | max response (HEK293) 3.4% and -0.464% | outcome (HaCat [1]) | max response (KB-3-1) -14.7% and 6.97% | max response (NIH3T3 [2]) 1.44% | outcome (HACAT [3]) | Potency (MCC-13) | Potency (MCC-26) | Potency (MKL-1) | Potency (UISO) | Potency (WaGa)

O=C(O)c1cc(=O)[nH]c(=O)[nH]1
inactive: Potency (PC49) | Potency (SC27B) | Potency (TAB109) | Potency (TAB113) | Potency (TAB165) | Potency (W2) | max response (CRL-7250) 0.562% | outcome (CRL-7250) | max response (HEK293) -5.89% and -6.58% | max response (HaCat [1]) -18% | outcome (HaCat [1]) | max response (KB-3-1) -14.3% and 1.15% | max response (NIH3T3 [2]) 3.37% | outcome (HACAT [3]) | Potency (MCC-13) | Potency (MCC-26) | Potency (MKL-1) | Potency (MKL-2) | Potency (UISO) | Potency (WaGa)

CCn1cc(C(=O)O)c(=O)c2cc(F)c(N3CCN(C)CC3)cc21
inactive: Potency (PC49) | max response (CRL-7250) -3.59% | outcome (CRL-7250) | max response (HEK293) 0.679% | outcome (HEK293) | max response (HaCat [1]) -4.37% | outcome (HaCat [1]) | max response (KB-3-1) 2.67% and -1.65% | max response (NIH3T3 [2]) -2.14% | outcome (NIH3T3 [2]) | outcome (HACAT [3]) inactive [at 17.4 µM] | outcome (HEK293T) inactive [at 17.4 µM] | Potency (MCC-13) | Potency (MCC-26) | Potency (MKL-1) | Potency (MKL-2) | outcome (NIH3T3 [4]) inactive [at 17.4 µM] | Potency (UISO) | Potency (WaGa)

COc1cc([C@@H]2c3cc4c(cc3[C@H](O)[C@H]3COC(=O)[C@H]23)OCO4)cc(OC)c1OC
47.3 nM (active) and inactive: Potency (WaGa)
inactive: max response (CRL-7250) -103% | max response (HEK293) -87.1% | outcome (HaCat [1]) | outcome (HACAT [3]) | Potency (MKL-1)
active: Potency (PC49) 8.91 µM | Potency (SC27B) 4.47 µM | Potency (TAB109) 2.51 µM | Potency (TAB113) 3.16 µM | Potency (TAB165) 2.24 µM | Potency (W2) 1.69 µM | Potency (CRL-7250) 0.0299 µM | Potency (HEK293) 0.0422 µM | Potency (KB-3-1) 32.6 nM and 0.8 nM | Potency (MCC-13) 94.4 nM and 2.6 nM | Potency (MKL-2) 0.0132 µM

C[C@@H]1CN(c2c(F)c(N)c3c(=O)c(C(=O)O)cn(C4CC4)c3c2F)C[C@H](C)N1
inactive: max response (CRL-7250) -4.39% | outcome (CRL-7250) | outcome (HEK293) | max response (HaCat [1]) -0.171% | outcome (HaCat [1]) | max response (KB-3-1) 8.25% and 3.23% | max response (NIH3T3 [2]) 0.0179% and 2.17% | outcome (HACAT [3]) inactive [at 17.4 µM] | outcome (HEK293T) inactive [at 17.4 µM] | Potency (MCC-13) | Potency (MCC-26) | Potency (MKL-1) | Potency (MKL-2) | Potency (UISO) | Potency (WaGa)

C[C@@H](CN1CC(=O)NC(=O)C1)N1CC(=O)NC(=O)C1
inactive and 5.9 µM (active): Potency (MKL-1)
inactive and 3.72 µM (active): Potency (WaGa)
active: Potency (CRL-7250) 0.148 µM | Potency (HEK293) 0.235 µM | Potency (HaCat [1]) 23.5 µM | Potency (NIH3T3 [2]) 0.187 µM
inactive: max response (CRL-7250) 0.572% | max response (HaCat [1]) -7.01% | max response (KB-3-1) 7.8% | Potency (MCC-13) | Potency (MCC-26) | Potency (MKL-2) | Potency (UISO)

O=C(O)c1cccnc1
active: Potency (CRL-7250) 16.6 µM | Potency (HEK293) 2.64 µM
inactive: max response (CRL-7250) 0.94% | max response (HEK293) -12.4% | max response (HaCat [1]) -6.32% | max response (KB-3-1) 23.8% and 4.59% | max response (NIH3T3 [2]) -0.396% and 0.818% | Potency (MCC-13) | Potency (MKL-1) | Potency (MKL-2) | Potency (UISO) | Potency (WaGa)

CNS(=O)(=O)Cc1ccc2[nH]cc(CCN(C)C)c2c1
inactive: Potency (PC49) | Potency (SC27B) | Potency (TAB109) | Potency (TAB113) | Potency (TAB165) | max response (CRL-7250) -6.22% | outcome (CRL-7250) | max response (HEK293) 2.84% | outcome (HEK293) | outcome (HaCat [1]) | max response (KB-3-1) -7.88% and 1.69% | max response (NIH3T3 [2]) -1.5% | outcome (NIH3T3 [2]) | outcome (HACAT [3]) | outcome (HEK293T) | Potency (MCC-13) | Potency (MCC-26) | Potency (MKL-1) | Potency (MKL-2) | outcome (NIH3T3 [4]) | Potency (UISO) | Potency (WaGa)

Nc1nc(F)nc2c1ncn2[C@@H]1O[C@H](CO)[C@@H](O)[C@@H]1O
inactive and 2.09 µM (active): Potency (MCC-26)
active: Potency (CRL-7250) 0.332 µM | Potency (HEK293) 0.662 µM | Potency (KB-3-1) 820 nM and 1.3 µM and 1.18 µM | Potency (MCC-13) 2.35 µM | Potency (MKL-1) 16.8 µM | Potency (UISO) 13.3 µM and 935 nM | Potency (WaGa) 10.6 µM and 935 nM
inactive: max response (CRL-7250) -19.1% | max response (HEK293) -7.93% | max response (HaCat [1]) -5.85% | outcome (KB-3-1)
